Source: PubChem (National Center for Advancing Translational Sciences (NCATS))
Pf growth 48h = P. falciparum growth inhibition at 48 hours (one generation). P. falciparum luciferase growth in erythrocytes, 48 h. Potency, µM (highest dose often 28.7 µM), usual class: inhibitors. hit rate 5.9% among 310,000. AID 504832
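Erythrocytes infected with P. falciparum carrying an integrated firefly luciferase reporter (2% hematocrit, 0.1% parasitemia final) were exposed to compounds in RPMI 1640 with 0.5% Albumax at 37 C, 5% CO2. Growth inhibition was scored as reduced luminescence.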
AMA1 RON2 block = AMA1-RON2 (P. falciparum) interaction inhibition; hit rate 0.2% among 360,000; AlphaScreen AMA1-biotinylated RON2 peptide binding; AID 720542; Potency, µM (doses to about 58.2 µM), actives largely listed as inhibitors; also: nearly all actives have a fitted effect of over 45% in size
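AMA1 (3D7) with his tag at 25 nM final met compounds first, then biotinylated RON2 peptide at 25 nM; detection used donor plus acceptor beads, 10 µg/mL apiece, read by AlphaScreen after 30 min at room temperature.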
NS1 function inh = inhibitors of influenza NS1 protein function. Potency, µM (series often up to 46.1 µM). hit rate 0.4% among 270,000; calls by dose curve; also: actives are rising curves; nearly all actives have a fitted effect of over 50% in size
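A cell-based growth assay was used: compounds that relieve NS1-induced slow growth of budding yeast raise OD600. Assay medium was yeast nitrogen base with ammonium sulphate and -URA supplement, pH 6.0, with 2% galactose.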
Sm TGR inh = inhibitors of Schistosoma mansoni thioredoxin glutathione reductase | Potency, µM (series often up to 114 µM), most hits filed as inhibitors | purified TGR, DTNB reduction, TNB absorbance 405 nm | AID 485364 | hit rate 3% among 360,000; also: nearly all actives have a fitted effect of over 60% in size
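TGR 20 nM + NADPH 100 uM (dispensed conc.), cpd preinc 15 min RT; start with NADPH (500 uM addition) then DTNB (15 mM addition). Kinetic TNB absorbance, 405 nm filter. Four-parameter Hill fit across titration.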
Pf growth 96h = P. falciparum growth inhibition at 96 hours; Potency, µM (titrated, usually from 28.7 µM), most hits filed as inhibitors; P. falciparum luciferase reporter growth, 96 h; hit rate 6.9% among 320,000
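Two-generation exposure (96 h) targets delayed-death phenotype. Reporter parasites carrying integrated firefly luciferase, in red cells at 2% hematocrit and 0.05% parasitemia final, kept at 37 C, 5% CO2; luminescence loss indicates inhibition.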
Each line names hits and unclear results; the compound was inactive in the other large screens. An excerpt weighted towards active compounds, which were near 11% of everything screened. Unless noted, calls follow the shape of the dose curve; as a rule, active = well fitted curve in the direction sought with a large enough effect; inconclusive = small, poorly fitted or top-dose-only effect, or another doubt; inactive = no such curve, though single readings can be large; an effect the other way counts as inactive or inconclusive.

O=C(Nc1ccccc1NC(=O)NC1CCCCC1)NC1CCCCC1	none (no result: Pf growth 96h)
N#CC1=C(N)Oc2cc(O)c(Cl)cc2C1c1ccccc1F (centres undefined)	Sm TGR inh 45µM (no result: Pf growth 48h)
Cc1ccc(CNS(=O)(=O)c2cc(F)ccc2CN2C(=O)c3cccnc3C2=O)o1	Sm TGR inh 25µM, Pf growth 96h inconclusive
CCN1CCN(c2ccc(S(=O)(=O)N3CCCCC3)cc2NC(=O)/C=C/c2ccc(OC)c(OC)c2)CC1	Pf growth 48h 6.6µM, Pf growth 96h 6.6µM (no result: NS1 function inh)
Fc1ccc(-c2cc(C(F)(F)F)nc(NCc3ccccc3)n2)cc1	none (no result: Pf growth 48h, AMA1 RON2 block, NS1 function inh, Pf growth 96h)
COc1ccc(-c2nc(CS(=O)CC(=O)NCc3ccc4c(c3)OCO4)c(C)o2)cc1OC (centres undefined)	Sm TGR inh 39.8µM, Pf growth 96h inconclusive
CCc1ccc(-c2cn3c(n2)sc2cc(C(=O)NCC(C)c4ccccc4)ccc23)cc1 (centres undefined)	none (no result: Pf growth 48h, AMA1 RON2 block, NS1 function inh, Pf growth 96h)
Cc1nc(SCC(=O)NCc2ccco2)nc(C)c1C	Sm TGR inh 22µM
CC(=O)c1ccc(S(=O)(=O)NCCC(=O)NCCc2c[nH]c3ccccc23)cc1	Pf growth 48h inconclusive, Sm TGR inh inconclusive (no result: NS1 function inh)
Cc1ccc(N/N=C/c2c(O)n(-c3ccccc3)c(=O)[nH]c2=O)cc1	Sm TGR inh 18µM (no result: NS1 function inh)
CCCCOC(=O)c1c(N)n(-c2ccc(OC)cc2OC)c2nc3ccccc3nc12	none (no result: Pf growth 48h, AMA1 RON2 block, NS1 function inh, Pf growth 96h)
COc1ccc(C(C(=O)NC2CCCCC2)N(C(=O)Cc2c[nH]c3ccccc23)c2ccccc2C)cc1OC (centres undefined)	Pf growth 48h inconclusive, Pf growth 96h 13.1µM
CCN(CC)S(=O)(=O)c1cc(C(=O)Nc2cccnc2)ccc1Cl	none (no result: Pf growth 96h)
COc1ccc(NC(=O)COc2cccc3c2CCN(Cc2cccnc2)C3=O)c(OC)c1	Pf growth 48h 5.2µM, Pf growth 96h 1.3µM
CCCn1c(N)c(N(CCOC)C(=O)/C=C/c2ccc(C(=O)OC)cc2)c(=O)[nH]c1=O	Pf growth 96h inconclusive (no result: NS1 function inh)
NC1=NC(=O)/C(=C\c2ccc(-c3ccc(Cl)cc3)o2)S1	none
Cn1c(N2CCOCC2)c(/C=N/OC(=O)c2cccnc2Cl)c2ccccc21	Pf growth 48h inconclusive (no result: Sm TGR inh)
Cc1ccc2c(=O)cc(C(=O)Nc3ccc(S(=O)(=O)N(C)Cc4ccccc4)cc3)oc2c1	none (no result: Pf growth 48h, AMA1 RON2 block, NS1 function inh, Pf growth 96h)
COCCN=C1Sc2nc3ccc(C)cc3cc2CN1Cc1ccco1	Pf growth 96h inconclusive (no result: Pf growth 48h)
CCc1ccc(NC(=O)CSc2nc3c(c(=O)n(C)c(=O)n3C)n2C)cc1	Pf growth 96h 10.4µM
CCOc1ccc(N2C(=O)S/C(=C\c3ccc(O)c(OCC)c3)C2=O)cc1	Pf growth 48h inconclusive, Pf growth 96h inconclusive
Fc1ccc(Cn2cccc2C2=NC(c3ccccc3)CO2)cc1 (centres undefined)	AMA1 RON2 block inconclusive, Pf growth 96h inconclusive (no result: NS1 function inh)
CN(c1ccccc1)S(=O)(=O)c1ccc(NC(=O)c2nc(S(C)(=O)=O)ncc2Cl)cc1	Sm TGR inh 1.3µM
O=c1c2ccccc2nc(COc2ccccc2)n1/N=C/c1cn[nH]c1-c1ccccc1	Pf growth 48h inconclusive, Pf growth 96h 10µM
CCn1cc(C(=O)NCCCOC(C)C)c(=O)c2cc(S(=O)(=O)N3CCC(C)CC3)ccc21	Pf growth 48h inconclusive, Pf growth 96h 1.04µM
O=C(c1ccco1)c1nnn(Cc2ccccc2)c1-c1ccccc1	Sm TGR inh 31.6µM
COc1cccc(N2CC(C(=O)Nc3nnc(SCCC4OCCO4)s3)CC2=O)c1 (centres undefined)	Pf growth 96h 9.3µM
COc1cccc(CN2CC(C(=O)N(C)Cc3ccc(C)cc3)CCC2=O)c1 (centres undefined)	Pf growth 48h inconclusive
O=C(NC(=S)Nc1ccc(Br)cc1)C1CCC1	Pf growth 96h inconclusive
